# Values joined by “and” are separate entries in the source; they are usually repeats but may differ in a detail not shown here. Equal values may be shown once. The list shows a part of the results. Records with an inconclusive call do not appear. Active and inactive are the calls of the source.
# Experiments:
# PubChem AID 1714 = conditions: HEK293-KCC2 + bumetanide/ouabain, thallium flux FluoZin2; at 10 µM; stronger effect = higher value
# [1] = target: Solute carrier family 12 member 5 (Homo sapiens) (UniProt Q9H2X9); test: retest of KCC2 transport modulation, ouabain-free – cell-based, HEK293 KCC2, thallium flux, FluoZin2, secondary assay 2, confirmation (AID 1715); conditions: HEK293-KCC2, thallium flux FluoZin2 fluorescence; at 10 µM; actives lie on both sides; F/F0 rise rate, 10–20 s post-thallium;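 further: raw slope with 0.1% DMSO as baseline and bumetanide as block control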
# Chain of Solute carrier family 12 member 5 (Homo sapiens) (Q9H2X9 whole entry, looked up): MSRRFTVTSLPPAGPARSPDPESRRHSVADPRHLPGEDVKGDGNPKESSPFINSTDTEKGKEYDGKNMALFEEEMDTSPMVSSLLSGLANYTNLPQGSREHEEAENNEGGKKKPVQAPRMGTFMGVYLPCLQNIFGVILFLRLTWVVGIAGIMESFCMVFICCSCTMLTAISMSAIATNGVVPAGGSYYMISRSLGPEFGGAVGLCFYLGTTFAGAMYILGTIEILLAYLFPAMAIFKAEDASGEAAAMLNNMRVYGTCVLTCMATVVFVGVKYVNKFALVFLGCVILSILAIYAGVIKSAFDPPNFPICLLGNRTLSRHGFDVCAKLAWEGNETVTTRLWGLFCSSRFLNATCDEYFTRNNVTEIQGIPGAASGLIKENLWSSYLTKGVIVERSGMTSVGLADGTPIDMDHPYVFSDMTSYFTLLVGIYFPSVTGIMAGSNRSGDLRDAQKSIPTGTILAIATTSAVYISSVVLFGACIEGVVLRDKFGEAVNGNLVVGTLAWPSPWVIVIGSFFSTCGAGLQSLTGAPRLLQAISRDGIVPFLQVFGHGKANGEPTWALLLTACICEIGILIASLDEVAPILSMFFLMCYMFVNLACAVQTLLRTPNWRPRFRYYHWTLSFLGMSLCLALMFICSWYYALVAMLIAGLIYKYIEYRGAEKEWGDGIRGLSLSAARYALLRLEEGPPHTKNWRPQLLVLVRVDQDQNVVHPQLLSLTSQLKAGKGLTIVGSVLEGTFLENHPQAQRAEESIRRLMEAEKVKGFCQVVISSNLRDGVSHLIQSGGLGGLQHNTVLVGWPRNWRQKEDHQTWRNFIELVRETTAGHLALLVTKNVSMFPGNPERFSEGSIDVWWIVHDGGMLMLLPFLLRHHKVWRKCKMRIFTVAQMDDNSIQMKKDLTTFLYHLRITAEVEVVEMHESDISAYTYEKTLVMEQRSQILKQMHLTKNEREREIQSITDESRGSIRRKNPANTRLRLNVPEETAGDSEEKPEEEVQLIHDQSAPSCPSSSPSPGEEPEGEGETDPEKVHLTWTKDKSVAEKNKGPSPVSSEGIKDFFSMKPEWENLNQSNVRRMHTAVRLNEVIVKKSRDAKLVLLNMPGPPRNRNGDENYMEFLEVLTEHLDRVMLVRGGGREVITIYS
# [2] = target: Solute carrier family 12 member 5 (Homo sapiens) (UniProt Q9H2X9); test: modulation of KCC2 thallium flux in HEK cells – cell-based, ouabain, retest, confirmation (AID 1717;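 active means thallium flux slope beyond 3 SD from same-plate DMSO control mean in most replicates, usually higher, sometimes lower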;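 further: slope of initial-normalized fluorescence between seconds 10 and 20 after thallium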); conditions: HEK293-KCC2, thallium flux FluoZin2 fluorescence, at 10 µM, bidirectional: low = inhibitor, high = activator
# [3] = native HEK Tl+ uptake effects, second counter-screen – HEK cells, counterscreen 2, counter-screen for KCC2 modulator project, confirmation (AID 1718;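 active means thallium flux slope above the same plate's solvent-control mean plus 3 SD in both duplicate wells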;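 further: run without ouabain in cells lacking the KCC2 cotransporter; slope of fluorescence scaled to its starting value between 10 and 20 s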); conditions: HEK293 parental, thallium flux FluoZin-2 fluorescence slope; at 10 µM
# [4] = inhibitors of TNFa-induced NFkB p65 translocation, primary screen, imaging, HUVEC, MLSMR starter and 10KST1 sets (AID 438;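 active means inhibition above 20% together with a positive visual image hit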;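 further: compound added about 3h40 before a 20 min TNFalpha stimulation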;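 on inhibition: signal is the nuclear over cytoplasmic p65 intensity ratio per well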); conditions: HUVEC TNFa-induced p65 nuclear translocation; cell count: measured here: nuclei count (cytotoxicity indicator), at 2.08 µM; inhibition: at 2 µM, stronger effect = higher value, 0% TNFa-plus-vehicle, 100% no-TNFa wells
# [5] = reduction of polyQ htt aggregates in cells – imaging, exon1htt(103Q)mCFP cells, high-content imaging, primary screen (AID 483;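 active means visual image review flags a hit and inhibition of aggregation exceeds 20%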;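 further: compound exposure lasted 3 days before fixation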;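 on nuclei count: percent of the per-plate median nuclei count of sample wells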); conditions: exon1htt(103Q)mCFP cell line, aggregate imaging, at 2 µM; inhibition of aggregation: stronger effect = higher value; nuclei count: measured here: cell count, toxicity
# [6] = endothelial E-selectin expression blockers – imaging, HUVEC, immunofluorescence, MLSMR starter and 10KST1 sets, primary screen (AID 487;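 active means visually confirmed hit in the image check and inhibition above 20%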;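 on inhibition: signal is fraction of cell area covered by stained E-selectin grains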;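 on nuclei count: 100% = median nuclei count of all wells on the same plate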); conditions: HUVEC TNFalpha-induced E-selectin immunofluorescence imaging, at 2 µM; inhibition: stronger effect = higher value; nuclei count: measured here: cell number, toxicity
# [7] = Primary imaging screen for DUSP6 inhibitors that restore phospho-Erk in transfected HeLa cells, chemical complementation (AID 609;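 active means compounds giving at least 50% inhibition in the cell-based MKP-3 phosphatase rescue imaging test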;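 on inhibition: phospho-Erk level distribution per well compared with pooled transfected vehicle control wells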); conditions: HeLa MKP-3 transfected, phospho-Erk imaging KS statistic, at 10 µM, cells stimulated with TPA for 15 min
# [8] = target: Dual specificity protein phosphatase 6 (Homo sapiens) (UniProt Q16828); test: as above; conditions: HeLa MKP-3 transfected, phospho-Erk imaging KS statistic; at 10 µM; stronger effect = higher value; cells stimulated with TPA for 15 min
# Chain of Dual specificity protein phosphatase 6 (Homo sapiens) (Q16828 whole entry, looked up): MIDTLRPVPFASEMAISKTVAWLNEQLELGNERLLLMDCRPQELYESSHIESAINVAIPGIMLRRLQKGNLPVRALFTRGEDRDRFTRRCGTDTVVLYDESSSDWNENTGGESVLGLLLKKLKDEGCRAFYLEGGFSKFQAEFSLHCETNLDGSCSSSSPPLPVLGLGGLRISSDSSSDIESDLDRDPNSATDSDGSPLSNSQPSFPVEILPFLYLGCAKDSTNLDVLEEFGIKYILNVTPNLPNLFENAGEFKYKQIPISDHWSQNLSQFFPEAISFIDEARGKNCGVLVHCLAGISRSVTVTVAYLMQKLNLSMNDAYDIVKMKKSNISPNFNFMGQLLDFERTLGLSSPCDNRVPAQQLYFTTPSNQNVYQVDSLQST
# [9] = target: Voltage-gated potassium channel subunit beta-2 (Rattus norvegicus) (UniProt P62483); test: inhibitors of rat Kvbeta2 reductase activity – biochemical, NADPH fluorescence, primary screen (AID 622;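 active means fluorescence slope higher than the sample average by over 3 SD, cut at about -0.22 in these data, passing the limit was not always enough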;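 further: slope of raw intensity against log time taken from 70 to 1610 s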); conditions: recombinant KvBeta, 4-cyanobenzaldehyde reduction, at 10 µM, stronger effect = higher value
# Chain of Voltage-gated potassium channel subunit beta-2 (Rattus norvegicus) (P62483 whole entry, looked up): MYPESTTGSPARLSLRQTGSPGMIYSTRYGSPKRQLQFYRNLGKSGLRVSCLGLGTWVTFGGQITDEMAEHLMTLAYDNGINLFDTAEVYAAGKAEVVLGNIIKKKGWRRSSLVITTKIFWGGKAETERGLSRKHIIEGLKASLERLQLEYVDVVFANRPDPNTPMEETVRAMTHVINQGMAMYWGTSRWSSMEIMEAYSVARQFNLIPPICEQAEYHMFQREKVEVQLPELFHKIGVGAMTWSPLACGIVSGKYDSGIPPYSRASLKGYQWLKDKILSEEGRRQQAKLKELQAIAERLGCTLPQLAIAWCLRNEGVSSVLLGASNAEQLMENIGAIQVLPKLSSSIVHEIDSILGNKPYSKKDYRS
# [10] = target: Voltage-gated potassium channel subunit beta-2 (Rattus norvegicus) (UniProt P62483); test: enhancers of rat Kvbeta2 NADPH turnover – biochemical, NADPH fluorescence, primary screen (AID 623;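 active means NADPH fluorescence slope more negative than the mean of all samples by about 3 SD, 99.7% confidence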;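 further: fluorescence intensity change per second fitted from 20 to 320 s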); conditions: Recombinant KvBeta, NADPH fluorescence decrease slope, 10 min; at 10 µM; stronger effect = lower value
# [11] = target: Alpha-2C adrenergic receptor (Homo sapiens) (UniProt P18825); test: compounds altering alpha2C-coupled GIRK flux – cell-based, HEK293 alpha2C/GIRK1/2, thallium flux, primary screen (AID 624;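 active means fluorescence slope after compound addition differing from the mean of all screened samples at 99.7% confidence, in either direction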;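 further: slope of fluorescence ratio to pre-addition baseline per second over 15 to 24 s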); conditions: thallium flux BTC fluorescence, at 10 µM, actives lie on both sides
# Chain of Alpha-2C adrenergic receptor (Homo sapiens) (P18825 whole entry, looked up): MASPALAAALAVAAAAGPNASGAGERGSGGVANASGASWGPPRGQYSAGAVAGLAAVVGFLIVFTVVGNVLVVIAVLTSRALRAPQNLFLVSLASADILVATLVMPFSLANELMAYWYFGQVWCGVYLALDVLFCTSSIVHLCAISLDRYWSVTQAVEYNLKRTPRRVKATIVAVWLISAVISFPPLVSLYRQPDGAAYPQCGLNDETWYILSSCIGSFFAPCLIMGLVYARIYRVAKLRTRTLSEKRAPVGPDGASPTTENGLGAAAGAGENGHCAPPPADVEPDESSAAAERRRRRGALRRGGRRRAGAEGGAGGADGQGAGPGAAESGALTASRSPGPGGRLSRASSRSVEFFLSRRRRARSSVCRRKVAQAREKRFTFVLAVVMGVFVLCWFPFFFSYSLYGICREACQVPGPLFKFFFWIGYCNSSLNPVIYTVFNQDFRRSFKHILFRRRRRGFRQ
# [12] = inhibitors of larval lipid processing in zebrafish, primary screen, whole organism, PED6 fluorescence, gall bladder and intestine (AID 686;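 active means a full or partial loss of lipid-probe fluorescence in the fish gall bladder, intestine or both, judged by eye; inactive means no fluorescence loss, or compound toxic to the fish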;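 further: larvae 5 to 7 days old with five fish per well; signal comes from phospholipase A2 cleavage of quenched PED6 carried via bile; overnight exposure to compound and PED6 before scoring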); conditions: Zebrafish larvae PED6 lipid processing, fluorescence scoring; screened at 20 µM (by protocol)
# [13] = loss of swimming-algae plug formation – whole organism, Chlamydomonas reinhardtii, WT vs cilia-less mutant, absorbance, 96-well, primary screen (AID 463189;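 active means inhibition at or above 50% relative to wild type and mutant plate controls; inactive means inhibition below 50%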;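 further: 0% = wild type cc124 cells in DMSO and 100% = ciliumless bld1 mutant cells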); conditions: Chlamydomonas reinhardtii gravitaxis, OD600 absorbance, 2 days; at 10 µM; stronger effect = higher value
# [14] = blockers of RIG-like receptor reporter activation – cell-based, Sendai virus stimulus, luciferase, 10K MLSCN set, TLR/RLR signaling modifier project, primary screen (AID 602276;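 active means inhibition at or above 50% at 10 µM; inactive means inhibition below 50%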;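 further: firefly luciferase from ISG56 promoter only with Renilla not read in this screen; 0% = Sendai virus plus DMSO and 100% = medium plus DMSO without virus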); conditions: HEK293 RL24 IRF3 luciferase reporter, at 10 µM, stronger effect = higher value
# [15] = TLR3 IRF3 reporter activation blockers – cell-based, poly I:C stimulus, luciferase, 10K MLSCN set, primary screen (AID 602277;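 active means inhibition of the reporter signal at or above 50%; inactive means inhibition below 50%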); conditions: HEK293-TLR3 RL24 IRF3 luciferase reporter, at 10 µM, stronger effect = higher value
# [16] = compound effects on native HEK Tl+ uptake – HEK cells, counterscreen 1, counter-screen for KCC2 modulator project, confirmation (AID 1716;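 active means thallium flux rate significantly above the same plate's solvent-only control wells, beyond their mean plus 3 SD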); conditions: HEK293 parental cells, thallium flux FluoZin2, ouabain; at 10 µM; baseline-ratio fluorescence slope, 10–20 s after thallium
# [17] = target: Solute carrier family 12 member 5 (Homo sapiens) (UniProt Q9H2X9); test: retest of KCC2 transport modulators without sodium – cell-based, HEK293 KCC2, thallium flux, secondary assay, confirmation (AID 1713;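 active means thallium flux slope above the same plate's solvent-only control mean plus 3 SD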); conditions: FluoZin2 fluorescence, at 10 µM, stronger effect = higher value
# [18] = target: Muscarinic acetylcholine receptor M4 (Homo sapiens) (UniProt P08173); test: M4-linked GIRK flux change, two-sided – cell-based, HEK293 M4/GIRK, thallium flux, BTC-AM, M4 allosteric agonist project, primary screen (AID 625;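 active means fluorescence slope after compound addition differing from the mean of all tested samples at 99.7% confidence, mostly higher but some lower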;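 further: thallium influx through GIRK channels coupled to M4 in HEK293 cells with BTC-AM dye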); conditions: at 10 µM, actives lie on both sides
# Chain of Muscarinic acetylcholine receptor M4 (Homo sapiens) (P08173 whole entry, looked up): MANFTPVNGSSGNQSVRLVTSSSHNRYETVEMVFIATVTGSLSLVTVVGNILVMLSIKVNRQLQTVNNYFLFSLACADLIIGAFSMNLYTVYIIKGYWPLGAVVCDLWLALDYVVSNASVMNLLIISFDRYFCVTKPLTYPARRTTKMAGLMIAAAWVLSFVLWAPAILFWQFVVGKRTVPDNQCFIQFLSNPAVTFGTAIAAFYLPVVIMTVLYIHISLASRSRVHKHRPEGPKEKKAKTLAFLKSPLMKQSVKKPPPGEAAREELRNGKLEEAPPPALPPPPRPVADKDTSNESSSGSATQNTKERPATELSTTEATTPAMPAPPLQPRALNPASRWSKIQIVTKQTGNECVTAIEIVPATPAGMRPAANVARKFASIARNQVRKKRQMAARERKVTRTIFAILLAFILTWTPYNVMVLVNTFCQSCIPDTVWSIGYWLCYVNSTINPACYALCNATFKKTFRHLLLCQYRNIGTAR
# [19] = measured here: cell density z-score
# [20] = measured here: nuclear c-Myc green intensity z-score
# [21] = measured here: nuclear pErk red intensity z-score, stronger effect = higher value
smiles,measurement,setting,value
O=C(Nc1ccccc1F)C1C2C=CC3(O2)C1C(=O)N(c1cccnc1)C3C(=O)NC1CCCCC1 (centres undefined),normalized thallium flux,PubChem AID 1714,0.00547 (active)
same,normalized thallium flux,[1],0.0222 (active)
same,"raw Tl+ flux slope (below DMSO = inhibition, above = activation)",[2],0.0131 (active)
same,thallium flux slope,[3],0.0108 (inactive)
C=CCn1c(=S)[nH]c2nc3c(cc2c1=O)COC(C)(C)C3,cell count,[4],590
same,inhibition,[4],-2.3% (inactive)
same,inhibition of aggregation,[5],0.9% (inactive)
same,nuclei count,[5],109%
same,inhibition,[6],-9.4% (inactive)
same,nuclei count,[6],134%
same,z-score,[7]; [19],1.01
same,z-score,[7]; [20],0.551
same,z-score,[7]; [21],-1.17
same,inhibition,[8],3.66% (inactive)
same,fluorescence slope,[9],-0.495 (inactive)
same,NADPH fluorescence slope,[10],-0.00014 (inactive)
same,slope,[11],0.00772 (inactive)
same,outcome,[12],inactive
same,normalized thallium flux,PubChem AID 1714,0.0176 (active)
same,normalized thallium flux,[1],0.0337 (inactive)
same,thallium flux slope,[3],0.0123 (inactive)
same,inhibition,[13],-8.98% (inactive)
same,inhibition,[14],14.5% (inactive)
same,inhibition,[15],-0.984% (inactive)
CC(C)CNC(=S)NC(=O)c1ccc(Cl)cc1,normalized thallium flux,PubChem AID 1714,0.0714 (active)
same,normalized thallium flux,[1],0.0638 (active)
same,thallium flux rate (normalised fluorescence),[16],0.0685 (active)
same,"raw Tl+ flux slope (below DMSO = inhibition, above = activation)",[2],0.0663 (active)
same,thallium flux slope,[3],0.0594 (active)
O=C(O)CS/C(=C\c1ccc(F)cc1)c1nc2ccccc2s1,normalised thallium flux (F/F0 slope),[17],0.0153 (inactive)
same,thallium flux rate (normalised fluorescence),[16],0.00592 (active)
same,"raw Tl+ flux slope (below DMSO = inhibition, above = activation)",[2],0.011 (active)
C/C(=C\C(=O)c1ccc(Br)cc1)N1CCCCC1,normalized thallium flux,PubChem AID 1714,0.0396 (active)
same,normalized thallium flux,[1],0.0283 (inactive)
same,thallium flux rate (normalised fluorescence),[16],0.0152 (active)
same,thallium flux slope,[3],0.0111 (active)
Cc1ccccc1-c1nc(CS(=O)(=O)CC(=O)N2CCc3ccccc3C2)c(C)o1,normalized thallium flux,PubChem AID 1714,0.00657 (inactive)
same,thallium flux rate (normalised fluorescence),[16],0.00685 (inactive)
same,"raw Tl+ flux slope (below DMSO = inhibition, above = activation)",[2],0.0154 (active)
C[C@@H](C(=O)Nc1ccc2ccccc2c1)[C@@H]1C[C@@]1(C)[C@@H](NC(=O)c1cccnc1)c1ccccc1,normalised thallium flux (F/F0 slope),[17],0.00785 (inactive)
same,normalized thallium flux,[1],0.0226 (active)
same,thallium flux rate (normalised fluorescence),[16],0.00775 (inactive)
same,"raw Tl+ flux slope (below DMSO = inhibition, above = activation)",[2],0.0135 (active)
same,thallium flux slope,[3],0.0098 (inactive)
CCOC(=O)c1ccccc1N1C(=O)C2Sc3[nH]c(=O)sc3C(/C=C/c3ccccc3)C2C1=O (centres undefined),normalised thallium flux (F/F0 slope),[17],0.00694 (inactive)
same,normalized thallium flux,[1],0.0266 (active)
same,thallium flux rate (normalised fluorescence),[16],0.00732 (inactive)
same,"raw Tl+ flux slope (below DMSO = inhibition, above = activation)",[2],0.00834 (active)
same,thallium flux slope,[3],0.0106 (inactive)
c1ccc2[nH]c(-c3cscn3)nc2c1,cell count,[4],587
same,inhibition,[4],2.5% (inactive)
same,inhibition of aggregation,[5],-29.1% (inactive)
same,nuclei count,[5],99.7%
same,inhibition,[6],-51.2% (inactive)
same,nuclei count,[6],111%
same,z-score,[7]; [19],-1.12
same,z-score,[7]; [20],-0.0303
same,z-score,[7]; [21],-0.292
same,inhibition,[8],1.38% (inactive)
same,fluorescence slope,[9],-0.491 (inactive)
same,NADPH fluorescence slope,[10],-6.5e-05 (inactive)
same,slope,[11],0.00525 (inactive)
same,inhibition,[13],45% (inactive)
same,inhibition,[14],-40.2% (inactive)
same,inhibition,[15],-133% (inactive)
COc1ccc(Cl)cc1S(=O)(=O)Nc1cccc(C(=O)O)c1,normalised thallium flux (F/F0 slope),[17],0.00707 (inactive)
same,normalized thallium flux,[1],0.0299 (inactive)
same,thallium flux slope,[3],0.0107 (inactive)
CCCC(=O)N1c2ccccc2NC2=C(C(=O)CCC2)C1c1ccc(F)cc1 (centres undefined),cell count,[4],593
same,inhibition,[4],-9.6% (inactive)
same,inhibition of aggregation,[5],3.9% (inactive)
same,nuclei count,[5],124%
same,inhibition,[6],-94.4% (inactive)
same,nuclei count,[6],123%
same,fluorescence slope,[9],-0.574 (inactive)
same,NADPH fluorescence slope,[10],-1.5e-05 (inactive)
same,slope,[11],0.0063 (inactive)
same,normalised thallium flux (F/F0 slope),[17],0.0086 (inactive)
same,normalized thallium flux,[1],0.0312 (inactive)
same,thallium flux rate (normalised fluorescence),[16],0.0072 (inactive)
same,"raw Tl+ flux slope (below DMSO = inhibition, above = activation)",[2],0.0212 (inactive)
same,inhibition,[14],8.4% (inactive)
same,inhibition,[15],23.4% (inactive)
Cc1ccc(C(=O)NC(=S)Nc2ccccc2C)cc1,normalized thallium flux,PubChem AID 1714,0.0441 (active)
same,normalized thallium flux,[1],0.0421 (active)
same,thallium flux rate (normalised fluorescence),[16],0.0432 (active)
same,"raw Tl+ flux slope (below DMSO = inhibition, above = activation)",[2],0.0453 (active)
same,thallium flux slope,[3],0.0284 (active)
CC1CC(C)(C)n2c(O)c(N=NC(N)=S)c3cccc1c32 (centres undefined),normalized thallium flux,PubChem AID 1714,0.0259 (active)
same,normalized thallium flux,[1],0.0382 (inactive)
same,"raw Tl+ flux slope (below DMSO = inhibition, above = activation)",[2],0.0373 (active)
NC(N)=NC(=O)c1nc(Cl)c(N)nc1N,cell count,[4],517
same,inhibition,[4],-4.2% (inactive)
same,inhibition of aggregation,[5],-1.5% (inactive)
same,nuclei count,[5],103%
same,inhibition,[6],-76.7% (inactive)
same,nuclei count,[6],114%
same,z-score,[7]; [19],2.22
same,z-score,[7]; [20],-1.45
same,z-score,[7]; [21],-1.51
same,inhibition,[8],30.1% (inactive)
same,fluorescence slope,[9],-0.443 (inactive)
same,NADPH fluorescence slope,[10],-7.2e-05 (inactive)
same,slope,[11],0.00564 (inactive)
same,inhibition,[13],4.19% (inactive) and 21.2% (inactive)
same,inhibition,[14],15.9% (inactive)
same,inhibition,[15],42% (inactive)
Cc1cccc(N(CC(O)CN(C)C)S(=O)(=O)c2ccccc2)c1 (centres undefined),cell count,[4],660
same,inhibition,[4],-8.8% (inactive)
same,inhibition,[6],-9.3% (inactive)
same,nuclei count,[6],177%
same,z-score,[7]; [19],0.811
same,z-score,[7]; [20],0.15
same,z-score,[7]; [21],0.694
same,inhibition,[8],1.42% (inactive)
same,fluorescence slope,[9],-0.413 (inactive)
same,NADPH fluorescence slope,[10],-6e-05 (inactive)
same,fluorescence slope,[18],0.00446 (inactive)
same,outcome,[12],inactive
same,normalised thallium flux (F/F0 slope),[17],0.00903 (inactive)
same,normalized thallium flux,[1],0.0335 (inactive)
same,thallium flux rate (normalised fluorescence),[16],0.00768 (inactive)
same,"raw Tl+ flux slope (below DMSO = inhibition, above = activation)",[2],0.0203 (inactive)
same,thallium flux slope,[3],0.0103 (inactive)
same,inhibition,[13],30.7% (inactive)
N#Cc1ccc(C(=O)Nc2nc(-c3cccs3)c(C(=O)C(F)(F)F)s2)cc1,normalised thallium flux (F/F0 slope),[17],0.00795 (inactive)
same,normalized thallium flux,[1],0.033 (inactive)
same,thallium flux rate (normalised fluorescence),[16],0.00821 (inactive)
same,"raw Tl+ flux slope (below DMSO = inhibition, above = activation)",[2],0.0191 (inactive)
N#Cc1c(-c2ccc(Cl)cc2)c2c([nH]c1=S)CCCC2,normalized thallium flux,PubChem AID 1714,0.0281 (active)
same,normalized thallium flux,[1],0.0403 (active)
same,thallium flux rate (normalised fluorescence),[16],0.0184 (active)
same,"raw Tl+ flux slope (below DMSO = inhibition, above = activation)",[2],0.0302 (active)
same,thallium flux slope,[3],0.0192 (active)

# — PubChem BioAssay
